Assay results from PubChem BioAssay (NCATS).
Results filed as inconclusive are left out. Calls of active or inactive are those of the source. Unless noted, the call rests on the fitted dose curve.

How the values were obtained:
[1] = qHTS for Inhibitors of the Functional Ribonucleoprotein Complex (vRNP) of Lassa (LASV) Arenavirus: LASV Primary Screen - GLuc reporter signal (AID 1347082; calls by dose curve; tested in HEK293 reporter line; further: nearly all actives have a fitted effect of over 60% in size; further: potency means the concentration at half of the fitted maximal effect)
[2] = qHTS for Inhibitors of the Functional Ribonucleoprotein Complex (vRNP) of Lymphocytic Choriomeningitis Arenaviruses (LCMV): Viability assay - alamar blue signal for LCMV Primary Screen (AID 1347085; calls by dose curve; tested in HEK293 reporter line; further: nearly all actives have a fitted effect of over 80% in size; further: potency means the concentration at half of the fitted maximal effect)
[3] = target: Nucleoprotein (Lymphocytic choriomeningitis virus (strain Armstrong)) (UniProt P09992); assay: qHTS for Inhibitors of the Functional Ribonucleoprotein Complex (vRNP) of Lymphocytic Choriomeningitis Arenaviruses (LCMV): LCMV Primary Screen - GLuc reporter signal (AID 1347086); further: nearly all actives have a fitted effect of over 70% in size; further: potency means the concentration at half of the fitted maximal effect
Nucleoprotein (Lymphocytic choriomeningitis virus (strain Armstrong)), sequence (P09992 whole entry, looked up): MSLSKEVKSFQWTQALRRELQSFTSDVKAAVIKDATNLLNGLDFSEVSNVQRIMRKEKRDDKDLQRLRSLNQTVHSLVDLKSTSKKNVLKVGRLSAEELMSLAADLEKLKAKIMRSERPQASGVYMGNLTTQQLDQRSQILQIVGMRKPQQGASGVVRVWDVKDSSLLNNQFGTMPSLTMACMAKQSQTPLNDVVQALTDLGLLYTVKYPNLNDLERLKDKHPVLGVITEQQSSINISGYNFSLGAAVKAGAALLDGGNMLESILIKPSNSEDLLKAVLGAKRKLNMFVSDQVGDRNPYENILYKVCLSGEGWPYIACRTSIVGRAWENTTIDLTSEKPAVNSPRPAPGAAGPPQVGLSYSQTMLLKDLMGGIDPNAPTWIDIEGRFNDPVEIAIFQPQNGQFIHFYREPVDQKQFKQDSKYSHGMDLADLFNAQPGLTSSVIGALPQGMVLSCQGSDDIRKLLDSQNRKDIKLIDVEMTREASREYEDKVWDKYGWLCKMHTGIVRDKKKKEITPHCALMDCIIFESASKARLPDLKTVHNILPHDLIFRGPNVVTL

[4] = Cytotoxicity counterscreen for inhibitors of SARS-CoV-2 cell entry (AID 1645845); further: nearly all actives have a fitted effect of over 50% in size; further: potency means the concentration at half of the fitted maximal effect
Outline: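 After a 15 min room-temperature ATPLite 1step step, luminescence reflected ATP remaining in HEK293-ACE2 cells exposed to compound for 1 h plus 48 h at 37 C, with percent activity set by cell and no-cell controls.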

[5] = Primary qHTS to identify inhibitors of SARS-CoV-2 cell entry (AID 1645846); conditions: activity change, negative = inhibition: at 57.1 µM (top of the series) unless noted; further: nearly all actives have a fitted effect of over 45% in size; further: potency means the concentration at half of the fitted maximal effect
Outline: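 Using luciferase-reporting pseudoviruses carrying Wuhan-Hu-1 spike, the screen tracks entry into stably ACE2-expressing cells over 48 hr. Activity is expressed relative to spike particles versus particles lacking any fusion protein.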

[6] = Confirmatory qHTS to identify inhibitors of SARS-CoV-2 cell entry (AID 1645844); further: potency means the concentration at half of the fitted maximal effect; nearly all actives have a fitted effect of over 45% in size
Outline: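 Using stable human ACE2 Expi293F cells, compounds preincubated 1 hr before spike pseudoparticle infection; luciferase signal after 48 hr at 37C, 5% CO2, normalised to spike PP and no-fusion-protein PP wells.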

[7] = VSVG counterscreen qHTS to identify inhibitors of SARS-CoV-2 cell entry (AID 1645847); further: potency means the concentration at half of the fitted maximal effect; nearly all actives have a fitted effect of over 65% in size
Outline: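 Entry of VSV-G pseudotyped particles into human ACE2-expressing HEK293 cells was measured by luciferase luminescence 48 h after infection, with compound added 1 h beforehand.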

[8] = target: Alpha-galactosidase (Coffea arabica) (UniProt Q42656); assay: Counterscreen for Glucocerebrosidase Inhibitors: qHTS Assay for Coffee Bean alpha-Galactosidase at pH 4.5 (AID 957; active means well fitted curve in the direction sought with a large enough effect; an effect the other way counts as inactive or inconclusive)
Alpha-galactosidase (Coffea arabica), sequence (Q42656 whole entry, looked up): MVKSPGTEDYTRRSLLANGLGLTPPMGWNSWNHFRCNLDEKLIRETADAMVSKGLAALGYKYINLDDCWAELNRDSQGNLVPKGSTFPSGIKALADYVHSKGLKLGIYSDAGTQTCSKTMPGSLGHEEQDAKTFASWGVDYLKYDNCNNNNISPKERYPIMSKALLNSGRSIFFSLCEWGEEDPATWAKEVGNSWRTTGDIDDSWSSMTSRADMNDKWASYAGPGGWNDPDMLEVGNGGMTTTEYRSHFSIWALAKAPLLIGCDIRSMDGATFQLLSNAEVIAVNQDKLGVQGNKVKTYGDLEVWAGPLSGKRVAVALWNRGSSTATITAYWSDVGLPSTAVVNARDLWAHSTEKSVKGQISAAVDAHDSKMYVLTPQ
Outline: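 Enzyme is added first (2 nM final), then compounds titrated from 0.7 nM to 77 uM, then 80 uM 4-methylumbelliferyl alpha-D-galactopyranoside; after 20 min at room temperature a pH 10 NaOH/glycine stop precedes fluorescence reading at 365/440 nm.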

[9] = target: Alpha-galactosidase (Coffea arabica) (UniProt Q42656); assay: Counterscreen for Glucocerebrosidase Inhibitors: qHTS Assay for Coffee Bean alpha-Galactosidase at pH 5.9 (AID 998; active means well fitted curve in the direction sought with a large enough effect; an effect the other way counts as inactive or inconclusive)
Outline: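 In 50 mM citric acid pH 5.9 with 0.005% Tween-20, coffee bean enzyme hydrolyses 80 uM 4-MU alpha-D-galactopyranoside over 20 min at RT. Activity is normalized to controls; AC50 comes from Hill-modelled concentration-response data.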

[10] = Validation screen for inhibitors of Lassa infection (AID 463096)
[11] = Inducers of the Endoplasmic Reticulum Stress Response (ERSR) in human glioma: Validation (AID 504836; active means well fitted curve in the direction sought with a large enough effect; an effect the other way counts as inactive or inconclusive)
Outline: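 Stably transfected U87-MG human glioma cells carrying a GRP78-based luminescent sensor were seeded at 1000 cells/well, pin-dosed with compounds and incubated 16 h. Luciferase reagent was then added, and end-point luminescence was read after 10 min at room temperature.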

[12] = target: Peroxisome proliferator-activated receptor delta (Homo sapiens) (UniProt Q03181); assay: qHTS assay for small molecule agonists of peroxisome proliferator-activated receptor delta signaling (AID 588534)
Peroxisome proliferator-activated receptor delta (Homo sapiens), sequence (Q03181 whole entry, looked up): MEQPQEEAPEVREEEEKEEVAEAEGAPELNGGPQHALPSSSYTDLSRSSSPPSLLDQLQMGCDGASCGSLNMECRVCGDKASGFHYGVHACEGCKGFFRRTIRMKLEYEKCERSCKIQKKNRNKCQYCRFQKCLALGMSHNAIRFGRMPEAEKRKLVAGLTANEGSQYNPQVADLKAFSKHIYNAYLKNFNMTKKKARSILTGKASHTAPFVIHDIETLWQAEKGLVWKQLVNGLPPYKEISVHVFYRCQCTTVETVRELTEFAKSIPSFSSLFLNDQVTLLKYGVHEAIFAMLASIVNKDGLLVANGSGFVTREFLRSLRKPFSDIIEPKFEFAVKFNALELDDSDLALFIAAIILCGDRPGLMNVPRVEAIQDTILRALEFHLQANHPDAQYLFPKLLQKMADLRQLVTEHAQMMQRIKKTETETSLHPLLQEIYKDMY
Outline: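 Agonist-mode qHTS; reporter cells, 5 hrs 37 C pre-incubation; compound titration, 18 hrs 37 C; CCF4 dye, 2 hrs RT; fluorescence read. EC50/efficacy via Hill fit.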

[13] = Primary qHTS for inhibitors of SARS-S pseudo-typed particle cell entry (AID 1479145); further: nearly all actives have a fitted effect of over 45% in size
[14] = Primary qHTS for Huh7 cytotoxicity: counterscreen for inhibitors of MERS-S pseudotyped particle cell entry (AID 1479147); conditions: outcome: dose series up to 57.1 µM unless noted
[15] = Primary qHTS for Vero E6 cytotoxicity: counterscreen for inhibitors of SARS-S pseudo-typed particle cell entry (AID 1479150); conditions: outcome: dose series up to 57.1 µM unless noted
[16] = qHTS for inhibitors of Rabies Virus screened against the NCATS CANVASS Library (AID 1347402)
[17] = Confirmatory qHTS for VERO E6 Cytotoxicity Assay: Counterscreen for SARS-CoV-2 CPE Assay (AID 1508605); further: potency means the concentration at half of the fitted maximal effect; nearly all actives have a fitted effect of over 60% in size
[18] = Confirmatory qHTS for activators (rescue) of SARS-CoV-2 Cytopathic Effect (CPE) (AID 1508606); further: potency means the concentration at half of the fitted maximal effect; nearly all actives have a fitted effect of over 70% in size

COc1cc(OC)c(NC(=O)Nc2cc(C)on2)cc1Cl
-15.8%: activity change, negative = inhibition [5]
inactive: Potency [1] | Potency [2] | Potency [3] | Potency [4]

O=C(O)C1(Cc2cccc(Nc3nccs3)n2)CCC(Oc2cccc(Cl)c2F)CC1 (configuration not stated)
inactive: Potency [1] | Potency [2] | Potency [3] | Potency [4]
active: Potency [6] 10.8 µM | Potency [7] 12.1 µM

COc1cc2c(oc(=O)c3cc(C)cc(OC)c32)c2c(C3OC(C)C(O)C(C)(O)C3O)ccc(O)c12 (configuration not stated)
inactive: Potency [1] | Potency [2] | Potency [3]

COc1cc(C(C)C)c2c(c1)S(=O)(=O)N(COc1cc(=O)n3cccc(OCCN4CCCCC4)c3n1)C2=O
inactive: Potency [1] | Potency [2] | Potency [3] | Potency [4]
-36.9%: activity change, negative = inhibition [5]

C[C@]12CC[C@@H]3c4ccc(O)cc4CC[C@H]3[C@@H]1CC[C@@H]2O
inactive: outcome [8] | outcome [9] | Potency [10] | outcome [11] | Potency [12] | Potency [1] | Potency [2] | Potency [3] | Potency [13] | outcome [14] | outcome [15]

COC1=C2C[C@@H](C)C[C@H](OC)[C@@H](O)[C@@H](C)C=C(C)[C@H](OC(N)=O)[C@@H](OC)C=CC=C(C)C(=O)NC(=CC1=O)C2=O
active: Potency [1] 9.68 µM | Potency [2] 13.7 µM | Potency [3] 15.3 µM

CC/C=C\[C@H](O)[C@H](O)C1=C(C)C(=O)[C@]2(O1)C(=O)N[C@@](OC)(C(=O)c1ccccc1)C2O (some centres not stated)
inactive: Potency [1] | Potency [2] | Potency [3]

O=c1[nH]nc(OCCCc2ccc(Cl)cc2)c(NCc2cccnc2)c1Br
-25.1%: activity change, negative = inhibition [5]
inactive: Potency [1] | Potency [2] | Potency [3] | Potency [4]

COc1cc2c(cc1OC)-c1cc3cc(OC)c(OC)cc3c(=O)n1CC2
inactive: Potency [1] | Potency [2] | Potency [3]

COc1cc(C(=O)O[C@H]2C/C(C)=C/CC[C@@]3(C)O[C@@H]3[C@H](O)[C@@H]2C(C)C)cc(OC)c1OC
inactive: Potency [1] | Potency [2] | Potency [3]

COc1ccc(C2CC(c3ccccc3)=NN2c2ccc(S(N)(=O)=O)cc2)cc1 (configuration not stated)
-0.201%: activity change, negative = inhibition [5]
inactive: Potency [1] | Potency [2] | Potency [3] | Potency [4]

CC(=O)O[C@@]12CO[C@H]1C[C@H](O)[C@@]1(C)C(=O)[C@H](O)C3=C(C)[C@@H](OC(=O)C(O)[C@@H](NC(=O)OC(C)(C)C)c4ccccc4)C[C@@](O)([C@@H](OC(=O)c4ccccc4)[C@@H]21)C3(C)C (some centres not stated)
inactive: Potency [1] | Potency [2] | Potency [3]

O=c1c(O)c(-c2ccccc2)oc2ccccc12
inactive: Potency [1] | Potency [2] | Potency [3]

COc1c(O)cc(O)c2c(=O)cc(-c3ccccc3)oc12
inactive: Potency [1] | Potency [2] | Potency [3] | outcome [16]

COc1cc2c(Nc3ccc(NC(=O)c4ccccc4)cc3)ncnc2cc1OCCCN1CCOCC1
inactive: Potency [1] | Potency [2] | Potency [3]
active: Potency [4] 31.6 µM | Potency [5] 7.94 µM

O=C1NC(=O)C(=Cc2ccc(-c3ccc(F)cc3)o2)S1
inactive: Potency [1] | Potency [2] | Potency [3]

C[C@]12CC[C@@H]3c4ccc(O)cc4CC[C@H]3[C@H]1[C@@H](O)[C@@H](O)[C@H]2O
inactive: Potency [1] | Potency [2] | Potency [3] | Potency [4] | Potency [5]

COc1cc2c(cc1OC)C(C)N(Cc1ccc3c(c1)OCO3)CC2 (configuration not stated)
inactive: Potency [1] | Potency [2] | Potency [3]

CN1CCN(c2cccc(Nc3nc4c(-c5ccc(S(C)(=O)=O)cc5)cccn4n3)c2)CC1
inactive: Potency [1] | Potency [2] | Potency [3] | Potency [4]

CCN(CCO)CCCOc1ccc2c(Nc3cc(CC(=O)Nc4cccc(F)c4)[nH]n3)ncnc2c1
-58.3%: activity change, negative = inhibition [5]
inactive: Potency [1] | Potency [2] | Potency [3] | Potency [4]
active: Potency [6] 0.681 µM

Cc1cccc(Nc2nc(-c3ccncc3)cs2)c1
inactive: Potency [1] | Potency [2] | Potency [3]
active: Potency [17] 10 µM | Potency [18] 794 nM | Potency [6] 4.29 µM

Clc1cc(Cl)cc(CNc2ncncc2-c2ccc3c(c2)OCO3)c1
inactive: Potency [1] | Potency [2] | Potency [3] | Potency [4]

CC(C)n1cnc2c(NCCc3ccc(O)cc3)nc(-c3csc4ccccc34)nc21
inactive: Potency [1] | Potency [2] | Potency [3] | Potency [4]
-45.8%: activity change, negative = inhibition [5]

N[C@H](CSC(c1ccccc1)(c1ccccc1)c1ccccc1)C(=O)O
-15.9%: activity change, negative = inhibition [5]
inactive: Potency [1] | Potency [2] | Potency [3] | Potency [4]

Cc1nc(NC(=O)N2CCC[C@@H]2C(N)=O)sc1-c1csc(C(C)(C)C)n1
inactive: Potency [1] | Potency [2] | Potency [3]

O=C1NC(=O)C(=Cc2ccc3nccnc3c2)S1
inactive: Potency [1] | Potency [2] | Potency [3]

COc1ccc(-c2oc3cc(OC)c(O)c(OC)c3c(=O)c2OC)cc1O
inactive: Potency [1] | Potency [2] | Potency [3]

C=CC(=O)Nc1cccc(Sc2nc(Nc3ccc(N4CCN(C)CC4)cc3)ncc2Cl)c1
active: Potency [4] 8.91 µM | Potency [5] 3.98 µM
inactive: Potency [1] | Potency [2] | Potency [3]
